# Reference: PubChem BioAssay (NCI)
# Compounds without any hit were thinned out: in the full panel of roughly 83,000, 20% have a hit.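 Single-concentration screen, 48 h exposure, 96-well plates. Endpoint: percent growth. Below 10 = active.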 A number with no mark means an inactive call. Activity calls are given as the source filed them.
# How the values were obtained:
# Test in all cases: NCI-60 one-dose screen, 48 h (100 = growth as untreated, 0 = no growth, -100 = all killed)
# Conditions in all cases: 10 µM unless noted
# T-47D breast = test system: T-47D breast
# BT-549 breast = test system: BT-549 breast
# MDA-MB-435 melanoma = test system: MDA-MB-435 melanoma
# SW-620 colon = test system: SW-620 colon
# MCF7 breast = test system: MCF7 breast
# HCT-116 colon = test system: HCT-116 colon
# HCC-2998 colon = test system: HCC-2998 colon
# KM12 colon = test system: KM12 colon
Compound,growth (T-47D breast),growth (BT-549 breast),growth (MDA-MB-435 melanoma),growth (SW-620 colon),growth (MCF7 breast),growth (HCT-116 colon),growth (HCC-2998 colon),growth (KM12 colon)
COc1ccc2c(c1)sc1nc(-c3ccc(Br)cc3)cn12,85%,120%,103%,101%,80.4%,92.4%,115%,102%
O=[N+]([O-])c1ccc2[nH]cc(-c3c4ccccc4cc4[nH]c5ccc([N+](=O)[O-])cc5c34)c2c1,-10.2% (active),19.2%,-11.6% (active),28%,8.11% (active),9.37% (active),57.6%,5.55% (active)
O=C1C(=O)c2c(nc3ccc(Cl)cn23)-c2ccccc21,-55.8% (active),-99.4% (active),-89.5% (active),-100% (active),-88% (active),-95.3% (active),-95.8% (active),-68.7% (active)
N#CC(C#N)C(C#N)C#N,87.9%,89.5%,99.8%,99.1%,95.5%,86.8%,98.4%,102%
COc1ccc(C(=O)COc2cccc(/C=C3\COc4ccc5ccccc5c4C3=O)c2)cc1,32%,1.54% (active),64.8%,27.8%,16.1%,59.2%,63.9%,67.8%
CCCCCN1C(=O)CCC1=O,95.5%,103%,102%,111%,98.4%,105%,103%,94.5%
O=C(c1ccccc1)c1ccc(Oc2ccc([N+](=O)[O-])cc2[N+](=O)[O-])cc1,66.1%,-1.35% (active),-43.7% (active),3.07% (active),15.6%,-12.8% (active),97.8%,-17.8% (active)
Nc1nc(Nc2ccccc2SSc2ccccc2Nc2nc(N)nc(C(Cl)(Cl)Cl)n2)nc(C(Cl)(Cl)Cl)n1,15.7%,54.2%,82.9%,68.1%,75.7%,45.8%,111%,43.4%
CCCCCCCCCCCCCCCCNC(=O)Nc1ccc2ccccc2c1,108%,97.4%,103%,94.2%,94.5%,101%,109%,111%
COc1cc(C2CC(c3ccc(C)cc3)=NN2C=O)ccc1OCCN(C)C (stereo not drawn),90.6%,80.7%,102%,96.5%,92.5%,88.9%,98.4%,101%
COc1ccc(C2CC(c3ccc4c(c3)OCO4)=NN2C=O)cc1 (stereo not drawn),99.2%,89.1%,110%,104%,98.6%,96.4%,102%,105%
O=c1[nH]c(N2CCC(Cc3ccccc3)CC2)nc2sc3c(c12)CCCC3,96.6%,109%,102%,101%,98.1%,104%,103%,100%
FCc1ncc(-c2ccc(C(F)(F)F)cc2)c(NC2CCCCCC2)n1,-10.9% [100 µM] (active),-50.1% [100 µM] (active),-6.34% [100 µM] (active),4.08% [100 µM] (active),1.01% [100 µM] (active),-2.53% [100 µM] (active),13.4% [100 µM],-59.8% [100 µM] (active)
CCOC(=O)CCN(c1c(Cl)ssc1=O)C(C)C,112%,95.7%,107%,99.3%,89.7%,93.4%,115%,113%
COc1cc(Cl)cc(-c2nn(-c3cccc(NC(=O)c4cc(C(F)(F)F)cc(C(F)(F)F)c4)c3)cc2-c2ccncc2)c1,53.4%,96.8%,80%,86.2%,57.8%,35.2%,78.3%,55.5%
OCCCc1n(Cc2ccc3ccccc3c2)c2ccccc2[n+]1Cc1ccc2ccccc2c1,13.2%,5.33% (active),0.65% (active),19.3%,9.45% (active),10.4%,12.5%,-20.9% (active)
